Compound activity (PubChem BioAssay)
FMDV antiviral: antivirals against foot and mouth disease virus | AID 1159524 | FMDV antiviral cell-based qHTS | Potency, µM (highest dose often 57.9 µM), usual class: inhibitors | 1.2% of 410,000 active; calls by dose curve; tested in HEK293T cells; note: read-out not given here; nearly all actives have a fitted effect of over 45% in size
HCMV inh: inhibitors of human cytomegalovirus; HFF cells, HCMV-luciferase reporter, 72 h; hits give low values; activity change, negative = inhibition, % at 57.5 µM; 4.5% of 410,000 active; in the data active = activity change below about -60%; inconclusive = no clear call, values can overlap the other calls; inactive = above about -39%
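Screen run at 2 compound doses on HFFs infected with reporter HCMV, MOI 1 PFU/cell. Luciferase activity from cell lysates at 72 h post infection gave inhibition relative to buffer-only and Salinomycin wells.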
HCV inhibitor: HCV inhibition; Huh7.5.1 HCVcc-Cre infection, luciferase reporter, 44 h; Potency, µM (highest dose often 41.8 µM), most hits filed as inhibitors; 3.4% of 340,000 active; active = well fitted inhibition curve with a large enough effect; inconclusive = small, poorly fitted or top-dose-only effect, or another doubt; inactive = no such curve, though single readings can be large or run the other way
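Infectious HCV cell culture screen: compound-treated cells (1,000/well, pre-plated 4 h) are infected with HCVcc-Cre at roughly 0.5 moi and grown 44 h. Infection is quantified by luciferase signal after 15 min substrate incubation at room temperature.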
Marburg entry inh: Marburg virus entry inhibition. Marburg virus pseudotyped entry inhibition, cell reporter. 1.8% of 300,000 active. Potency, µM (doses to about 37.8 µM), actives largely listed as inhibitors. AID 540276; calls by dose curve; tested in HEK293 cells
LASV entry inh: Lassa virus entry inhibition. Lassa virus pseudotype entry inhibition, cell reporter. Potency, µM (top dose mostly 37.9 µM), actives largely listed as inhibitors. 1.2% of 300,000 active. AID 540256; calls by dose curve; tested in HEK293 cells; note: nearly all actives have a fitted effect of over 50% in size
Each line names hits and unclear results; the compound was inactive in the other large screens; ! = not active in a repeat. Most compounds without a hit are left out; they make up all but 7.9% or so of the library.

COc1ccccc1Nc1c2c(nc3ccccc13)CCC2	HCMV inh -68.5, HCV inhibitor inconclusive, Marburg entry inh inconclusive, LASV entry inh inconclusive
O=C1C=C(NCCN2CCOCC2)C(=O)c2cnccc21	HCV inhibitor inconclusive, Marburg entry inh 2.91µM, LASV entry inh inconclusive (no result: FMDV antiviral, HCMV inh)
COc1ccc(CCC(=O)Nc2ccc(C)c(S(=O)(=O)N(C)C)c2)cc1OC	FMDV antiviral 10µM, HCMV inh -77, HCV inhibitor inconclusive, Marburg entry inh 11µM
CCN1C(=NCC(C)C)NC(c2cccc(F)c2)C(C(=O)OC)=C1C (configuration not stated)	none (no result: FMDV antiviral, HCMV inh, HCV inhibitor, LASV entry inh)
N#Cc1c(-c2ccc(F)cc2)nc2n(c1=O)CCS2	HCV inhibitor 22µM
Cc1ccc(OCC(=O)Nc2ccc3c(c2)OCCO3)cc1C	HCMV inh -63, Marburg entry inh inconclusive, LASV entry inh inconclusive
CCCc1ccc(-c2ccc(/C=C/C(=O)O)cc2)nc1	HCMV inh inconclusive, Marburg entry inh 0.23µM, LASV entry inh 0.46µM
C=C1C(=O)OC2C=C(CO)C3OC3C3OC3(C)CC(OC(=O)/C(=C/C)COC(C)=O)C12 (configuration not stated)	FMDV antiviral 7.9µM, HCMV inh -100, HCV inhibitor inconclusive, Marburg entry inh 2.5µM, LASV entry inh inconclusive
CCn1cc(C(=O)NCc2ccc(C)cc2)c(=O)c2cc(S(=O)(=O)N(C)C3CCCCC3)ccc21	none (no result: HCV inhibitor)
CC(=O)Nc1ccc(C)cc1	none (no result: Marburg entry inh, LASV entry inh)
N#Cc1ccc(NC(=O)CSc2nc3[nH]c(=O)cc(O)c3s2)cc1	HCMV inh -91.7 (no result: Marburg entry inh, LASV entry inh)
Cc1ccc2nc(SCC(=O)Nc3ccccc3N3CCOCC3)c(C#N)cc2c1	HCMV inh inconclusive, HCV inhibitor inconclusive, Marburg entry inh inconclusive, LASV entry inh inconclusive
Cc1sc(NC(=O)C2CSC3(C)CCC(=O)N23)nc1-c1ccc(F)cc1 (configuration not stated)	HCV inhibitor 14µM, Marburg entry inh inconclusive, LASV entry inh inconclusive
COc1cccc(-c2nn(C)c3sc(C(=O)Nc4ccc5c(c4)OCCO5)cc23)c1	HCV inhibitor 3.2µM (no result: HCMV inh)
CN(C)CCCNc1ncnc2oc(-c3ccccc3)c(-c3ccccc3)c12	HCMV inh inconclusive, HCV inhibitor 3.55µM, Marburg entry inh 8.91µM, LASV entry inh inconclusive
CCOc1ccc2nc(N3CCC(C(=O)N4CCC5(CC4)OCCO5)CC3)sc2c1	HCV inhibitor inconclusive, Marburg entry inh inconclusive
Fc1ccc(CNc2nc(-c3ccco3)cc(C(F)(F)F)n2)cc1	HCV inhibitor inconclusive, Marburg entry inh 9.2µM
Oc1ccccc1	none (no result: FMDV antiviral, HCV inhibitor, Marburg entry inh, LASV entry inh)
c1cnc2c(c1)ccc1ncccc12	none (no result: Marburg entry inh, LASV entry inh)
O=C(Cn1ncc2ccccc2c1=O)Nc1cccc(C(F)(F)F)c1	none (no result: HCV inhibitor, Marburg entry inh, LASV entry inh)
Cc1ccc(-c2cc(C(F)F)n3ncc(C(=O)Nc4c(C)nn(Cc5ccccc5Cl)c4C)c3n2)cc1	FMDV antiviral inconclusive, HCMV inh -95, HCV inhibitor inconclusive
CN(Cc1ccc(Cl)cc1)C(=O)COC(=O)c1ccc(-c2ccc(O)cc2)cc1	none (no result: Marburg entry inh, LASV entry inh)
COc1cccc(/C(C#N)=C/c2c(-c3ccc(Cl)cc3)nc3c(C)cccn23)c1	HCMV inh inconclusive, HCV inhibitor 11.2µM, Marburg entry inh inconclusive, LASV entry inh inconclusive
Cc1ccc(-c2ccc(CN3C(C)C(=O)N(Cc4cn(Cc5ccco5)nn4)CCS3(=O)=O)cc2)c(C)c1 (configuration not stated)	LASV entry inh inconclusive (no result: HCV inhibitor, Marburg entry inh)
FC(F)(F)c1ccc(Nc2cc3c(cn2)ncn3Cc2ccco2)cc1	none (no result: FMDV antiviral, HCV inhibitor, Marburg entry inh, LASV entry inh)
CCc1cccc(NC(=O)C2CCN(S(=O)(=O)c3ccc4c(c3)CC(C)N4C(C)=O)CC2)c1 (configuration not stated)	FMDV antiviral 14µM, HCMV inh -85, HCV inhibitor inconclusive (no result: Marburg entry inh, LASV entry inh)
CCn1c(=O)cc(OCC(=O)N2CCN(c3ccc(C)cc3)C(C)C2)c2ccccc21 (configuration not stated)	FMDV antiviral 35µM, Marburg entry inh inconclusive, LASV entry inh inconclusive (no result: HCV inhibitor)
COc1cc2c(cc1OC)CN(C(=O)[C@@H]1C[C@H](NCc3cn(C)c4ccccc34)CN1C1Cc3ccccc3C1)CC2	none (no result: HCMV inh, HCV inhibitor, Marburg entry inh, LASV entry inh)
CCOC(=O)c1sc2ccccc2c1S(=O)(=O)Nc1cccc(C(F)(F)F)c1	none (no result: HCV inhibitor, Marburg entry inh)
CC(C)CC1C(=O)N(Cc2cn(Cc3ccco3)nn2)CCS(=O)(=O)N1Cc1ccc(-c2ccc(F)cc2)cc1 (configuration not stated)	FMDV antiviral inconclusive (no result: HCV inhibitor, Marburg entry inh, LASV entry inh)
Cc1ccccc1Nc1c(-c2ccccc2O)nc2sccn12	HCMV inh -64.4 (no result: HCV inhibitor)
COCCNC(=O)CSc1nc2cc3c(cc2c(=O)n1CCCC(=O)NCc1ccc(OC)cc1)OCO3	HCMV inh -61.6!, LASV entry inh inconclusive
